Measured values published in PubChem BioAssay AID624288 (National Center for Advancing Translational Sciences (NCATS), 2012).
The whole screen tested about 340,000 compounds, of which about 1,400 (0.41%) were called active. About 4% were inconclusive and are not listed. This is one part of a sample in which actives are shown more often than they occur. A number with no mark means an inactive call. The call rests on the fitted dose curve; cell line not stated here.
On the % scale 0 is the no-effect control and ±100 the full control effect; potency means the concentration at half of the fitted maximal effect.

Assay: qHTS for Antagonists of gsp, the Etiologic Mutation Responsible for Fibrous Dysplasia/McCune-Albright Syndrome: qHTS; further: nearly all actives have a fitted effect of over 65% in size
Conditions: gsp-mutant cells, cAMP HTRF, 30 min; series mostly up to 76.9 µM; activity change, negative = inhibition: at the top concentration
Source text: McCune-Albright syndrome (MAS) is a rare disease caused by somatic mutations in Gsgsp), a widely expressed protein central in signal transduction from G-coupled protein receptors (GPCRs). The disease symptoms are diverse, owing to the fact that the patients are mosaics with varying degrees of tissue involvement. Greater than 90% of the mutations in Gs in MAS occur at the R201 position and are equally divided between R201H and R201C. The R201 residue is central in the intrinsic GTPase activity of Gs and the H and C mutations lead to loss of, or impairment of, the GTPase activity. The intrinsic GTPase activity is necessary to terminate the interaction between Gs and adenylate cyclase, and to terminate the cAMP-mediated signaling of the given GPCR pathway. Thus, these activating mutations lead to ligand-independent activation of GPCR pathways. The tissue phenotype is determined by the role of Gs in the function of a given cell, and excess Gs/cAMP signaling in that cell. For example, pituitary somatotrophs overproduce growth hormone in a growth hormone releasing hormone-independent fashion, and gigantism/acromegaly ensues. Skeletal stem cells in the bone marrow behave as if they are under constant parathyroid hormone stimulation and fail to differentiate into osteoblasts and osteocytes, and proliferate as immature osteogenic cells and lead to the marrow fibrosis of fibrous dysplasia of bone. The goal of this project is to identify molecules with inhibitory activity at gsp mutations that will not only allow for in-depth study of the underlying molecular and cellular pathophysiology, but also serve as compounds from which drugs to treat FD/MAS can be developed NIH Chemical Genomics Center [NCGC] NIH Molecular Libraries Probe Centers Network [MLPCN] MLPCN Grant: IRP-FT-DE-2011-01 Assay Submitter (PI): Michael Collins, NIDCR
1.#Seed 2000 cells/well in 6 ul DMEM 10% FBS, 1% Pen/Strep, 0.5 mg/ml G418 2.#Incubate 16-24 hr at 37C, 5% CO2, 95% humidity 3.#Aspirate leaving 1 ul residual volume 4.#Dispense 5 ul/well DPBS + 1 mM CaCl2, 0.5 mM MgCl2, 0.05% BSA, 0.005% Tween 20 5.#Aspirate leaving 2 ul residual volume 6.#Dispense 23 nl/well compounds in DMSO 7.#Dispense 1 ul/well 300 uM Ro-20174 in DMEM 10% FBS 8.#Incubate 30 min at 37C, 5% CO2, 95% humidity 9.#Dispense 1.5 ul/well HTRF reagent: cAMP-d2 in lysis buffer 10.#Dispense 1.5 ul/well HTRF reagent: anti-cAMP antibody-K in lysis buffer 11.#Incubate 30 min at room temperature 12.#Detect HTRF signal using EnVision plate reader
In the case of Nc1nonc1-n1nnc(C(=O)N/N=C/C2CCCCC2)c1-c1ccccc1, the “activity change, negative = inhibition” value is reported as 12.5%.
For Cc1ccc(C(=O)OCC(=O)N2CCCCCC2)cc1S(=O)(=O)N1CCOCC1, the “activity change, negative = inhibition” value was -6.68%.
For CCOC(=O)[C@H]1[C@H]2COc3ccc(Br)cc3[C@@H]2N2C(=O)CN(C)C(=O)[C@@]12C, the “activity change, negative = inhibition” value was 0.52%.
For CC(C)CN1CC(C)C(=O)N(c2ccccc2)C1=S (configuration not stated), the “activity change, negative = inhibition” value was 5.08%.
For O=C1Nc2ccc(Br)cc2/C1=N/N=C/C1=C(N2CCOCC2)C(=C\c2ccccc2)/CC1, the “activity change, negative = inhibition” value was -18.1%.
For COc1ccc(/C=C2\SC(=O)N(CCC(=O)NC3CCS(=O)(=O)C3)C2=O)cc1 (configuration not stated), the “activity change, negative = inhibition” value was -10.6%.
With CSc1ncccc1C(=O)Nc1ccc(C)cn1 the “activity change, negative = inhibition” value was -0.85%.
In the case of CC(=O)N1CCc2ccc(N)cc21, the “activity change, negative = inhibition” value is reported as -6.4%.
With N#Cc1c(-c2ccccc2)nc(SCc2cccc(C(F)(F)F)c2)[nH]c1=O the Potency was 50.1 µM (active).
For CCN1C[C@@H]2[C@@H]3C(=O)N(Cc4ccccc4)C(=O)[C@@H]3[C@](C)(C1=O)N2C(=O)c1ccc(C(C)(C)C)cc1, the “activity change, negative = inhibition” value was 0.48%.
In the case of COc1cc(C(=O)CCc2ccc3c(c2)OCO3)cc(OC)c1OC, the “activity change, negative = inhibition” value is reported as 11.8%.
With O=C(CCN1C(=O)/C(=C/c2cccs2)SC1=S)NNC(=O)c1cccc(O)c1 the Potency was 31.6 µM (active).
With O=C(Nc1ccc(Cl)cc1)c1cccc(OC(=S)N2CCOCC2)c1 the “activity change, negative = inhibition” value was -15.7%.
With O=C(NCCc1csc(-c2ccccc2)n1)c1ccccc1F the “activity change, negative = inhibition” value was -20.8%.
With COc1ccc(N(C)S(=O)(=O)c2ccc3c(c2)CC(C)N3C(=O)C2CC2)c(OC)c1 (configuration not stated) the Potency was 31.6 µM (active).
For O=C(Nc1nnc(S(=O)(=O)N2CCOCC2)s1)c1cccc(Br)c1, the Potency was 44.7 µM (active).
In the case of COc1ccc(/C=C/C(=O)N2CCCC2)cc1OC, the “activity change, negative = inhibition” value is reported as -20.9%.
For O=C(c1cccnc1)N(Cc1ccccc1)C(=O)c1cccnc1, the “activity change, negative = inhibition” value was 5.46%.
For S=C(Nc1ccccc1)Nc1ccc2ccccc2c1, the “activity change, negative = inhibition” value was 2.23%.
With COC(=O)Cn1nc(-c2ccccc2)c2cc(Cl)ccc21 the Potency was 31.6 µM (active).
In the case of O=S1(=O)CSCS(=O)(=O)C1, the “activity change, negative = inhibition” value is reported as 13.5%.
For Fc1ccc2[nH]c3c(N4CCSCC4)ncnc3c2c1, the Potency was 28.2 µM (active).
With Cc1c(CN2CC[C@@H](N3CCN(c4ccccn4)CC3)[C@H](O)C2)[nH]c2ccc(F)cc12 the “activity change, negative = inhibition” value was 4.63%.
In the case of CC(C)OCCCNC(=O)c1cc(Sc2ccc(F)cc2)nc2ccccc12, the “activity change, negative = inhibition” value is reported as 16%.
For Cc1ccnc(NS(=O)(=O)c2ccc(NC(=O)c3oc4ccccc4c3C)cc2)n1, the “activity change, negative = inhibition” value was -23.2%.
For CN(CC(=O)O)S(=O)(=O)c1ccc2oc3ccccc3c2c1, the “activity change, negative = inhibition” value was -8.22%.
In the case of COc1ccc(CCC(=O)Nc2ccc(Cl)c(S(=O)(=O)N3CCOCC3)c2)cc1OC, the “activity change, negative = inhibition” value is reported as -29.5%.
With Cc1ccc(C)c(N2CCN(C(=O)CCc3nc4ccccc4[nH]3)CC2)c1 the “activity change, negative = inhibition” value was -22.8%.
With CC(C)OCCCNc1ncnc2c1[nH]c1ccc(F)cc12 the Potency was 39.8 µM (active).
For CC(=O)c1c(C)[nH]c(C(=O)COC(=O)c2cccs2)c1C, the “activity change, negative = inhibition” value was 2.97%.
With COc1cc(NC(=O)C2=CC(c3ccc(C)cc3)=NS(=O)(=O)N2C)cc(OC)c1OC the “activity change, negative = inhibition” value was -12.6%.
For Cc1c(NS(=O)(=O)c2cccc(C(=O)Nc3ccc(SC(F)F)cc3)c2)c(=O)n(-c2ccccc2)n1C, the “activity change, negative = inhibition” value was -25.1%.
With O=C(Nc1ccc2ccccc2c1)Nc1ccc2snnc2c1 the Potency was 31.6 µM (active).
With COc1ccc(/C=C2\SC(=S)N(CCCC(=O)NC3CCCC3)C2=O)cc1OC the “activity change, negative = inhibition” value was -9.03%.
For CSc1nnc(NC(=O)c2nc(S(=O)(=O)Cc3ccc(C)cc3)ncc2Cl)s1, the Potency was 15.8 µM (active).
In the case of Cc1noc(C)c1NC(=O)Nc1ccc2c(c1)C(=O)N([C@H](C)CO)C[C@H](C)[C@@H](CN(C)C(=O)Nc1ccccc1)O2, the “activity change, negative = inhibition” value is reported as -0.581%.
For CCCCCCCCNS(=O)(=O)CCNC1CCCCC1, the “activity change, negative = inhibition” value was 5.09%.
In the case of O=C1/C(=C\c2ccc(O)cc2)CCC1CNc1ccc(Cl)cc1 (configuration not stated), the “activity change, negative = inhibition” value is reported as -3.99%.
In the case of N#CC1(Nc2ccc(-c3ccc(Cl)cc3)cc2)CCCC1, the “activity change, negative = inhibition” value is reported as 2.59%.
For O=C(NCc1ccccc1)c1cccc(NC(=O)C2CCCCC2)c1, the “activity change, negative = inhibition” value was -0.777%.
With CSc1ncnc2c1ncn2CC(=O)C1CCC2C3CCC4=CC(=O)CCC4(C)C3CCC12C (configuration not stated) the Potency was 31.6 µM (active).
With CC(=O)OC(C)C[N+](C)(C)C (configuration not stated) the “activity change, negative = inhibition” value was 1.38%.
In the case of COc1ccc(/C=N/NC(=O)Nc2ccc3nsnc3c2)c(OC)c1, the “activity change, negative = inhibition” value is reported as -3.26%.
For FC(F)(F)c1ccc(-c2cccc3c2C2CC3CCN2Cc2ccccc2)cc1 (configuration not stated), the “activity change, negative = inhibition” value was -6.66%.
In the case of COc1ccc(-c2nnc(SCC(=O)Nc3cccnc3Cl)n2C)cc1, the “activity change, negative = inhibition” value is reported as -1.39%.
With COc1cc(Cl)c(S(=O)(=O)n2cnc(C)c2)cc1Cl the “activity change, negative = inhibition” value was 8.27%.
In the case of COc1ccc(/C=C/C(=O)c2ccc(NS(=O)(=O)c3ccc(C)cc3)cc2)cc1O, the “activity change, negative = inhibition” value is reported as -4.56%.
With Cc1ccc(S(=O)(=O)c2cc3c(=O)n4cccc(C)c4nc3n(CCc3ccccc3)c2=N)cc1C the “activity change, negative = inhibition” value was 8.56%.
With O=C(COC(=O)c1ccccc1)Nc1cccc(S(=O)(=O)N2CCOCC2)c1 the “activity change, negative = inhibition” value was -5.44%.
In the case of Cc1onc(-c2c(F)cccc2Cl)c1C(=O)Nc1cccc(S(=O)(=O)N2CCCCC2)c1, the “activity change, negative = inhibition” value is reported as -15.9%.
With O=C(Cc1ccc(S(=O)(=O)N2CCOCC2)s1)Nc1ccc(Br)c(C(F)(F)F)c1 the “activity change, negative = inhibition” value was -38.2%.
For Cc1ccc(/C=C2/SC(=S)N(CCC(=O)NCCCN3CCOCC3)C2=O)cc1, the “activity change, negative = inhibition” value was 3.12%.
